This is a sample that favours compounds with a hit; in the whole collection about 12% have one here.
Cycloheximide cs: Cycloheximide Counterscreen for Small Molecule Inhibitors of Shiga Toxin. cell reporter, cycloheximide protein synthesis inhibition counterscreen. max response, %. actives 12% (n = 300,000); in the data active means max response mostly above about 13%, no sharp cut-off; inactive means mostly below about 14%; further: read at 38.3 µM for the half of the compounds with a filed dose; 0% is about no effect
NS1 inh: qHTS Assay for Inhibitors of Influenza NS1 Protein Function; Potency, µM (series often up to 46.1 µM), for inactives: top-dose activity, positive = more growth; actives 0.4% (n = 270,000); further: potency means the concentration at half of the fitted maximal effect; actives are rising curves; nearly all actives have a fitted effect of over 50% in size
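A cell-based growth assay was used: compounds that relieve NS1-induced slow growth of budding yeast raise OD600. Assay medium was yeast nitrogen base with ammonium sulphate and -URA supplement, pH 6.0, with 2% galactose.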
SARS PLP yeast: qHTS of Yeast-based Assay for SARS-CoV PLP; Potency, µM (titrated, usually from 32.9 µM), for the others: at the top dose activity, positive = growth rescue, actives largely listed as activators; S. cerevisiae expressing SARS-CoV PLpro, growth rescue; actives 0.19% (n = 330,000); AID 485353, 2010; further: potency means the concentration at half of the fitted maximal effect; 0% is about no effect; nearly all actives have a fitted effect of over 55% in size
Shiga toxin inh: A qHTS for Small Molecule Inhibitors of Shiga Toxin. Vero cells, Shiga toxin protein synthesis inhibition reporter. inhibition, % at 38.7 µM. actives 9.2% (n = 290,000); in the data active means inhibition mostly above about 28%, no sharp cut-off; inactive means mostly below about 43%; further: 0% is about no effect
Starred values were filed as active, the others as inactive; ? = inconclusive; . = no result shown; + = active, no number; ! = not active in a repeat. Unless noted, the call rests on the fitted dose curve.

SMILES	Cycloheximide cs	NS1 inh	SARS PLP yeast	Shiga toxin inh
Cn1[nH]c(C(F)(F)F)cc1=O	-4	.	-2%	-8
CCN(CC)CCOC(=O)c1c(C)oc2ccc(OC)cc12	17	5%	0%	61*
Cc1ccccc1C(=O)Nc1ccc2c(c1)OCCO2	18*	-11%	-7%	20
O=[N+]([O-])c1cc(Cl)ccc1-c1nc(-c2ccncc2)no1	19	2%	-1%	42*
COc1ccc(C2Nc3ccccc3C(=O)N2Cc2ccco2)cc1CN1C(=O)c2ccccc2C1=O (centres undefined)	1	22%	2%	43*!
Cc1cc(CNC(=O)c2cc(COc3c(F)cccc3F)on2)nn1C	2	-3%	1%	-14
Cc1ccc(-c2nc(CN3CCCCC3)cc(CN3CCCCC3)c2O)cc1	-2	3%	-1%	12
COC(=O)C(C)Oc1ccc(-c2nccc(-c3ccccn3)n2)cc1 (centres undefined)	16*	-6%	0%	23
COCCn1c(C)cc(C(=O)CSc2cc(C)c3ccc(OC)cc3n2)c1C	18*	20%	-6%	34
CC(C)(C)C(=O)O/N=C(\N)Cc1ccc(-c2csnn2)cc1	-2	-3%	1%	-5
CCC1CC=CC2C1C(=O)N(Cc1ccccc1)C2c1cccc([N+](=O)[O-])c1 (centres undefined)	37	.	.	37
COc1cccc2cc(-c3nc(-c4cccs4)cs3)c(=O)oc12	37*	-5%	4%	127*
CS(=O)(=O)/C(C#N)=C/c1cccn1S(=O)(=O)c1ccccc1	4	4%	-1%	9
O=C(/C=C/c1cccs1)NC1CC1	19*	.	0%	19
N#Cc1ccccc1NC(=O)c1ccc2c(c1)OCCO2	31*	3%	-2%	99*
CCc1ccccc1C1=CC(=O)C[C@H](c2ccc(OC)cc2)C1	.	.	3%	.
O=C(Nc1nc2cc3c(cc2s1)OCO3)c1ccco1	49*	-7%	-5%	86*
O=C(Nc1ccnn1C1CCN(Cc2cccc(OCCO)c2)CC1)c1cccc(F)c1	5	4%	-7%	-3
CC(=O)Nc1ccc(NC(=O)c2ccc(-c3ccc([N+](=O)[O-])cc3)o2)cc1	-2	15%	3%	1
Oc1ccc(Cl)cc1CNc1cnc2ccccc2c1	14*	-8%	-2%	32
COC(=O)CNc1c(-c2ccccc2)nc2ccc(Br)cn12	42*	-55%	-19%	50*
O=[N+]([O-])c1ccc2cn(-c3ccccc3)nc2c1	54*	1%	-16%	52*
Cc1ccc(NC(=O)CN2CCOCC2)cc1C	-3	14%	-4%	13
CCNCCNC(=O)c1c(O)c2c([nH]c1=O)CCCC2	1	-3%	9%	-14
Cc1ccc(OCC(=O)Nc2ccccc2F)cc1C	36*	-7%	-1%	81*
SMILES	Cycloheximide cs	NS1 inh	SARS PLP yeast	Shiga toxin inh
O=C(Nc1cccc(-c2cn3c(n2)SCC3)c1)c1ccc2ccccc2n1	45*	.	-4%	133*
CC1=CCC2C(=O)N(c3ccc(C)c(Br)c3)C(=O)C2C1 (centres undefined)	1	5%	?	14
O=C(Nc1ccccc1)C1C2/C=C\CCCCC21 (centres undefined)	19*	0%	0%	43*
CCCCNC(=O)Nc1nnc(-c2ccccc2)o1	29*	-10%	18%	13
COc1ccc(CNC(=O)N2CCN(c3ccc(F)cc3)CC2)cc1Cl	8	.	-4%	-2
Cc1cc(=O)[nH]c(SCCCOc2ccccc2Cl)n1	4	-7%	?	-1
O=C(NC1CCCCC1)C(c1ccncc1)N(Cc1ccccc1)C(=O)c1ccc(-c2ccccc2)[nH]1 (centres undefined)	-2	-15%	-5%	-13
O=C(Nc1cccc(Cl)c1)NC1CCCCC1	38*	-19%	-8%	91*
COc1ccc(-c2nc3cc(NC(=S)NC(=O)Cc4ccccc4)ccc3o2)cc1	35*	1%	-28%	37
O=C(c1cccc(F)c1F)N1CCCC1	-1	6%	21%	-2
CCOc1ccc(C(=O)O/N=C(\N)c2ccccn2)cc1	-12	-33%	-17%	-20
CCOC(=S)NC(=O)c1sc2ccccc2c1Cl	32*	-124%	-13%	27
CCN(CC)C(=O)CSc1nc2c(c(-c3cccnc3)c1C#N)CCCC2	-6	-5%	0%	-10

Assay outcomes from PubChem BioAssay.
